This passage reports Percent Effect results from ChEMBL document CHEMBL3988442, “University of Dundee, Small-Polar-MMV Screening Library” (2021).

Common to all, as to set-up: scale not given: direction of the effect not stated beside the values
For test [1], the target named is Protein translocase subunit SecA (Escherichia coli (strain K12)) (UniProt P10408). Nature of the test: Assay to Identify E. coli SecA ATPase Inhibitors. Type of test: functional. The note with it: 30 µM.
Test [2] has as its target T1, Ubiquitin-activating enzyme e1, putative (Leishmania donovani (strain BPK282A1)) (UniProt E9BSI1).
T1 sequence (whole entry): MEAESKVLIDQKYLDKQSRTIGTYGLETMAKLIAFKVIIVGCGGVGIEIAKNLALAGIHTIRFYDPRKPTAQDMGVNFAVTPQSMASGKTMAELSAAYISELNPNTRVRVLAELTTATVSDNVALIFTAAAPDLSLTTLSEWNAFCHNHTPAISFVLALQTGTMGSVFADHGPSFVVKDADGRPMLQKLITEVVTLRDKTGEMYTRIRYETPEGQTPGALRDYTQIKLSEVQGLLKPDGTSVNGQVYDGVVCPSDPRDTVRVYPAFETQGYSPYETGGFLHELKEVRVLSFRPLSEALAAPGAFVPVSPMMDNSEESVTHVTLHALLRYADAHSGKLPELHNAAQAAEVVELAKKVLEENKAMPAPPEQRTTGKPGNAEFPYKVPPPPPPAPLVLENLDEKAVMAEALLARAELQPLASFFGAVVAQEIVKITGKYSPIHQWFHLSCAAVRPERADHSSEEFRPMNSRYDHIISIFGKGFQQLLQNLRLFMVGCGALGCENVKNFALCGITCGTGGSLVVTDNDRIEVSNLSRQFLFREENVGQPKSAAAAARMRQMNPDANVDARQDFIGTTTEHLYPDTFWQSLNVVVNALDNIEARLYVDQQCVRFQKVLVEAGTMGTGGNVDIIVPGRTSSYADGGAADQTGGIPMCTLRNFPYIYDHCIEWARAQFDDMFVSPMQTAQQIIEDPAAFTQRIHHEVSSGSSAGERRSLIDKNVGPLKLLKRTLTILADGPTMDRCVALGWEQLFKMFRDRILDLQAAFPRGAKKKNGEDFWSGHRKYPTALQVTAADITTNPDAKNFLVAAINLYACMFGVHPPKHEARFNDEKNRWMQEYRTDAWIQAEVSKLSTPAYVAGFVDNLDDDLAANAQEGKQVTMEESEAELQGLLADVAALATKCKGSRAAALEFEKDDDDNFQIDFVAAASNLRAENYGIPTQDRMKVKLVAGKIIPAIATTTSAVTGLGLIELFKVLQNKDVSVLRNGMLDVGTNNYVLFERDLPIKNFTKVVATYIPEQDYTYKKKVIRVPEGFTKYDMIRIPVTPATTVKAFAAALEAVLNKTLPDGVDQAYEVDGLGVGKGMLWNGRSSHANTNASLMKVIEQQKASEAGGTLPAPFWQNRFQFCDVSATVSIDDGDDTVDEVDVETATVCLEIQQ
Briefly: Leishmania donovani Ubiquitin Activating Enzyme (LdE1). In kind it is functional. The note with it: 30 µM.

The target in test [3] is AMP-activated protein kinase, AMPK (Homo sapiens) (UniProt P54646+O43741+P54619+Q9UGJ0+Q9Y478+Q13131+Q9UGI9). Briefly: AMP-dependent Kinase enzyme assay. An in vitro enzyme assay that detects ADP turnover that is directly proportional to AMPK activity. This uses naive AMPK that is activated during the assay with MK-8722. As to conditions: 30 µM. Type of test: functional.

In test [4] the target is Sialic acid-binding Ig-like lectin 9 (Homo sapiens) (UniProt Q9Y336). Nature of the test: Hs-Siglec9 ALPHAscreen SOP 20170721. As to conditions: 10 µM. (In Alpha technology, singlet oxygen from a donor bead excites a nearby acceptor bead.)
Sequence of Sialic acid-binding Ig-like lectin 9 (Homo sapiens) (Q9Y336 whole entry): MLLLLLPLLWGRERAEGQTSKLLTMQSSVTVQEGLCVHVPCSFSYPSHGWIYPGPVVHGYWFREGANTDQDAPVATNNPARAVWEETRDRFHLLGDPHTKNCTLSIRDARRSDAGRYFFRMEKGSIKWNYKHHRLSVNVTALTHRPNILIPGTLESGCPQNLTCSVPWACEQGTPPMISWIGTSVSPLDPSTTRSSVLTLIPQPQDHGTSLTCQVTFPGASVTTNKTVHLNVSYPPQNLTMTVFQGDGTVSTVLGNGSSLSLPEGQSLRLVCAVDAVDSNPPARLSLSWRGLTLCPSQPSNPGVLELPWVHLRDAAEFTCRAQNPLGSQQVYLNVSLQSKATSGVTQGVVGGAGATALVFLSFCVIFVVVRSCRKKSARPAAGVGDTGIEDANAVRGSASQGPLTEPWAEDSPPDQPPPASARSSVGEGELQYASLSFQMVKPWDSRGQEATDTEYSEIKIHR
For another test, the system named is Trypanosoma cruzi. Briefly: Trypanosoma cruzi phosphomannomutase and mannose-1-phosphate guanylyltransferase assay. In kind it is functional. As to conditions: 10 µM.
In test [5] the target is T2, Arginase-2, mitochondrial (Homo sapiens) (UniProt P78540).
T2 sequence (whole entry): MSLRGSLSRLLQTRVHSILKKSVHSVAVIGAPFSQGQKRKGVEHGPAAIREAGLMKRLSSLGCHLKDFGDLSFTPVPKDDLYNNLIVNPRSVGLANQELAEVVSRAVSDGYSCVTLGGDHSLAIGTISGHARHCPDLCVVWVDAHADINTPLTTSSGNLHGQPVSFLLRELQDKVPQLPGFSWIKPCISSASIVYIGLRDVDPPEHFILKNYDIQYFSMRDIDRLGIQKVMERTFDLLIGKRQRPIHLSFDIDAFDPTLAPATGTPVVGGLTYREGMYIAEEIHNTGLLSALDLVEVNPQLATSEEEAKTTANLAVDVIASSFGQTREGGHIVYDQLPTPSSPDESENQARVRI
Briefly: in vitro enzyme assay to detect the production of urea directly proportional to the activity of Arginase II. Also: in the data most compounds retested in dose-response had high values. The note with it: 33.3 µM. In kind it is functional.

Test [6] addresses T3, Proteasome subunit beta (Trypanosoma cruzi) (UniProt O96673).
T3 sequence (whole entry): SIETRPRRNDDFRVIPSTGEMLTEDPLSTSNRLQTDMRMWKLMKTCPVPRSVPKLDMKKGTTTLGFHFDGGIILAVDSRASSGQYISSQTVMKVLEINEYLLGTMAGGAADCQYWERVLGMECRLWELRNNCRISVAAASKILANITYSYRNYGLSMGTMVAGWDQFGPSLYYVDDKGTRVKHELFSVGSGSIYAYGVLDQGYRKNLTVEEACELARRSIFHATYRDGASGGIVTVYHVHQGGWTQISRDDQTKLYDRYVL
Nature of the test: Trypanosoma cruzi proteasome chymotrypsin-like activity (TcProtChymo) assay. Also: in the data most compounds retested in dose-response had high values. In kind it is functional. As to conditions: 9.37 µM.

The species named for another test is Homo sapiens. Briefly: To identify inhibition of the IFN signalling (Jak-Stat) pathway via expression of an eGFP reporter gene under the control of an IFN-stimulated response element (ISRE) containing MxA promoter. The note with it: 30 µM. In kind it is functional. (In general: A reporter such as luciferase makes a cellular process visible.)
The target of test [7] is T4, Tyrosyl-tRNA synthetase, putative (Trypanosoma cruzi (strain CL Brener)) (UniProt Q4DSP6).
T4 sequence (whole entry): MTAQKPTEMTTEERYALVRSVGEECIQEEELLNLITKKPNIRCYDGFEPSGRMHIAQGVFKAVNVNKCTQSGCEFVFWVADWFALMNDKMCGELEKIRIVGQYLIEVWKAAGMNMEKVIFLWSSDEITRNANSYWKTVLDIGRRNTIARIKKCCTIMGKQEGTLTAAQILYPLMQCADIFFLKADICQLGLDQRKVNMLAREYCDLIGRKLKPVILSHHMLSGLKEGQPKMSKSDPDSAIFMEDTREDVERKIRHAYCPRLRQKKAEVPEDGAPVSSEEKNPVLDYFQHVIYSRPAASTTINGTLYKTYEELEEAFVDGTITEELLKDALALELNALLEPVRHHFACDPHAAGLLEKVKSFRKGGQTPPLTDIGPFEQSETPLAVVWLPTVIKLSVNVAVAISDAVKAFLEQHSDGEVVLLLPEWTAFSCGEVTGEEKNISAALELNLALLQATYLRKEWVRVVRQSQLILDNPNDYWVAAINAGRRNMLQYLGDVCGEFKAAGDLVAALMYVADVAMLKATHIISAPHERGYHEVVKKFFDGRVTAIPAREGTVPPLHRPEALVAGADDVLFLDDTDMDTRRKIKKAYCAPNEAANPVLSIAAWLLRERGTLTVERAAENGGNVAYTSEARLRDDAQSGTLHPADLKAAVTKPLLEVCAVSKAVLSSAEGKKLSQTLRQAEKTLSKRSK
Nature of the test: Trypanosoma cruzi tyrosyl tRNA synthetase (TcYRS) _High Tyrosine SOP. Also: in the data most compounds retested in dose-response had high values. In kind it is functional. As to conditions: 30 µM.

The target of test [8] is T4, Tyrosyl-tRNA synthetase, putative (Trypanosoma cruzi (strain CL Brener)). Briefly: Trypanosoma cruzi tyrosyl tRNA synthetase (TcYRS) SOP. Type of test: functional. As to conditions: 30 µM.
Test [9] addresses Chromo domain-containing protein 1 (Saccharomyces cerevisiae (strain ATCC 204508 / S288c) (Baker's yeast)) (UniProt P32657). Nature of the test: ScCHD-1 Enzyme Inhibition Assay. Also: in the data most compounds retested in dose-response had high values. As to conditions: 30 µM. Type of test: functional.

For part of these data: Measured potencies and affinities stand elsewhere.

Sequence of Protein translocase subunit SecA (Escherichia coli (strain K12)) (P10408 whole entry): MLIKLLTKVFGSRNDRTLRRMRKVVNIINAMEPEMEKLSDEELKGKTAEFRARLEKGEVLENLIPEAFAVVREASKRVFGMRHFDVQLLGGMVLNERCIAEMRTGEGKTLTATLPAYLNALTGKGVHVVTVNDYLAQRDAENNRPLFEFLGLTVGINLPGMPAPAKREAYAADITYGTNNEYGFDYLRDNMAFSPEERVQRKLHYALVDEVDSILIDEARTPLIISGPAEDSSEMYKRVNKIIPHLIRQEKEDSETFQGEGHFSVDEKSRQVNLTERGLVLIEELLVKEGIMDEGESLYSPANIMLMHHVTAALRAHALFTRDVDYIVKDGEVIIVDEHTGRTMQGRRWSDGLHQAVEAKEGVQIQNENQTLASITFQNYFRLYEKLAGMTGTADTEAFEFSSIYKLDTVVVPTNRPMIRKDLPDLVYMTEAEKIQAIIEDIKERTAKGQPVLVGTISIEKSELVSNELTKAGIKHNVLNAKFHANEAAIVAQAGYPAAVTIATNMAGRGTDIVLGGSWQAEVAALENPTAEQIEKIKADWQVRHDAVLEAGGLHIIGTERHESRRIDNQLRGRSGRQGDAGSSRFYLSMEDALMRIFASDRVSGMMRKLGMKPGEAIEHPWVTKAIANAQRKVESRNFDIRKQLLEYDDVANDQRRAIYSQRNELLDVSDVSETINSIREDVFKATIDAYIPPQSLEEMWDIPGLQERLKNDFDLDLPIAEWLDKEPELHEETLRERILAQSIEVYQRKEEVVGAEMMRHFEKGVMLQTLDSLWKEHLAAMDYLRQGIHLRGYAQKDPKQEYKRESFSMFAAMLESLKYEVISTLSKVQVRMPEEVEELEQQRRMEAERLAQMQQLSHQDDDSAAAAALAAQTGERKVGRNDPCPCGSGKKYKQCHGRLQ
Sequence of Chromo domain-containing protein 1 (Saccharomyces cerevisiae (strain ATCC 204508 / S288c) (Baker's yeast)) (P32657 whole entry, the tested form may be a part): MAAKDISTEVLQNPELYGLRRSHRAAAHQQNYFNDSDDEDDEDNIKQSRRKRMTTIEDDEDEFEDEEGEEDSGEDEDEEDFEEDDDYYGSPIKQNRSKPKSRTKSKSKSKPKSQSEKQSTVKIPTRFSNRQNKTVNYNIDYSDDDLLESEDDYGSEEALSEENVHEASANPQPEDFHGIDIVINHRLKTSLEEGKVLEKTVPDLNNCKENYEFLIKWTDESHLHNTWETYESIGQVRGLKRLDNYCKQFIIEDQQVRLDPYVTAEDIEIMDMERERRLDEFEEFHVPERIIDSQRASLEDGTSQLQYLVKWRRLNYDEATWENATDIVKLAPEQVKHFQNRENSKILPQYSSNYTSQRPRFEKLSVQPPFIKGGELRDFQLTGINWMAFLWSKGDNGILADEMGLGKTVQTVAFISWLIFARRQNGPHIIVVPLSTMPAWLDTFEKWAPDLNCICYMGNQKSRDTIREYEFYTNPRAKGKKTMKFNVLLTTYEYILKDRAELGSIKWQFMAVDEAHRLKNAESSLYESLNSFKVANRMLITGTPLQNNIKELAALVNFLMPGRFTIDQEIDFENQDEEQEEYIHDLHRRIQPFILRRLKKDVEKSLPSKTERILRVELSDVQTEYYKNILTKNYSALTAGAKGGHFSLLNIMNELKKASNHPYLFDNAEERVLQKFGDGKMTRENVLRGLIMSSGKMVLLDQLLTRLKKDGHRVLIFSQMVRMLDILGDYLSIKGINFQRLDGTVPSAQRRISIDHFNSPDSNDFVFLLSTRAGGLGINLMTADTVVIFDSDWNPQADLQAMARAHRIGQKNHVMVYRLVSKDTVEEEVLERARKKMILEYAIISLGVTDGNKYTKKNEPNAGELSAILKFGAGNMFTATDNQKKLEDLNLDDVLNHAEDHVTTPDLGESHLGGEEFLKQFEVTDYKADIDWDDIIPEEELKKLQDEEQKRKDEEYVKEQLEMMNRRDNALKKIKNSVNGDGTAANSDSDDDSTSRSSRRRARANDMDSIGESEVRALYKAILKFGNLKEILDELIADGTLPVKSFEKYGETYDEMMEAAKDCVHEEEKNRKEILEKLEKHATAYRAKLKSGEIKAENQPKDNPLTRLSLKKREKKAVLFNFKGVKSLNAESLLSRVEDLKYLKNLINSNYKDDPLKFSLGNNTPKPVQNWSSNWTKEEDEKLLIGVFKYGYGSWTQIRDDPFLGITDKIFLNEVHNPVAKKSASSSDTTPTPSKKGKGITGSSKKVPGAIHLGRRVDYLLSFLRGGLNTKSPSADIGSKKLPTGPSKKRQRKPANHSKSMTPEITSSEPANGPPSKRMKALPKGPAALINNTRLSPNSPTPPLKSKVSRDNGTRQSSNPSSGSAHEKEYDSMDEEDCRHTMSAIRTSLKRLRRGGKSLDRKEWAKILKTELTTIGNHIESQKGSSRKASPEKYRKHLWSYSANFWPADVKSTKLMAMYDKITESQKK

Take `CC(C)Oc1ncccc1CNC(=O)N1CCC(C(N)=O)C1` (centres undefined): the Percent Effect in test [1] is -6.99%; in test [2], 5.26%; in test [3], -1.63%; in [4] it was 3.84%; with Trypanosoma cruzi it was -4.51%; in test [5], 2.68%. For the same molecule, the Percent Effect in [6] was 2%; in the test filed under Homo sapiens, 23.8%; in [7], 1.47%; in test [8] it was 7.32%; in test [9], -0.235%.
`CCOC(=O)CCCNC(=O)CN1CCN(c2ncccn2)CC1`: the Percent Effect in [1] is -2.22%; in [2], 7.79%; in test [3], -1.07%; in [4], 5.04%; in the test with Trypanosoma cruzi, -3.64%; in test [5], -112%. For the same molecule, the Percent Effect in [6] is 17.5%; in the test filed under Homo sapiens, 2.75%; in test [7], 5.38%; in test [8] it was 8.64%; in test [9] it was -0.631%.
For `CCO[C@@H]1CCN(C(=O)c2ccc[nH]2)[C@@H]1Cc1cnn(C)c1`, the Percent Effect is -3.08% in test [1]; 0% in test [2]; 17.3% in [3]; -3.48% in [4]; -5.91% with Trypanosoma cruzi; 3.5% in test [5]. Moreover, the Percent Effect in test [6] was 2.56%; in the test filed under Homo sapiens, 19.4%; in [7] it was 4.25%; in test [8], 3.85%; in [9], -2.5%.
Take `Cc1cc2c(=O)n3c(nc2s1)CCN(C(=O)c1ccncc1)CC3`: the Percent Effect was 0.412% in [1]; 1.35% in test [2]; 20.6% in [3]; 7.55% in [4]; -4.74% in the test on Trypanosoma cruzi; 3.02% in test [5]. The Percent Effect was 9.98% in [6]; 0.756% in the test listed under Homo sapiens; 2.15% in [7]; 6.49% in test [8]; -4.17% in test [9].
On to `CN1CCN(C(=O)CC2CCN(CCc3ccccn3)CC2)CC1`, for which the Percent Effect in [1] was -2.81%; in test [2], 5.2%; in [3], 3.53%; in [4], 5.15%; in the test on Trypanosoma cruzi, 5.58%; in [5], 4.84%. Also, the Percent Effect in [6] is 3.48%; in the test listed under Homo sapiens it was 9.07%; in [7], 6.67%; in test [8], 18.8%; in test [9], -17.3%.
`COc1ccnc(N2CCN(C(=O)CN3CCCC3=O)CC2)n1`: the Percent Effect in test [1] was -4.51%; in test [2] it was 18.4%; in test [3], -5.08%; in test [4], -0.685%; in the test with Trypanosoma cruzi it was 2.52%; in test [5], 2.88%. Besides, the Percent Effect in test [6] is 7.02%; in the test listed under Homo sapiens, 2.97%; in [7], 8.37%; in test [8], 25.9%; in test [9] it was -11.5%.
Consider `CS(=O)(=O)N[C@@H]1CCO[C@]2(CCN(C(=O)c3cnccn3)C2)C1`, for which the Percent Effect in test [1] is -3.71%; in test [2], 10.8%; in test [3], 1.74%; in test [4], -2.86%; in the test with Trypanosoma cruzi, 1.07%; in test [5], 0.955%. The Percent Effect in test [6] is 22.7%; in the test filed under Homo sapiens, 5.57%; in test [7], 7.57%; in [8], 17.9%; in test [9], 2.48%.
Consider `Cc1cc(F)c(S(=O)(=O)NCCCN2CCC(O)CC2)cc1F`, for which the Percent Effect in test [1] was 0.398%; in test [2], 5.2%; in [3] it was 5.04%; in [4], -1.8%; in the test on Trypanosoma cruzi, -10.9%; in test [5], -24.8%. The Percent Effect was 15.8% in test [6]; 19.9% in the test listed under Homo sapiens; -1.07% in test [7]; 1.24% in test [8]; -1.88% in [9].
`Cn1cnc(S(=O)(=O)N2CCN(Cc3ccco3)CC2)c1Cl`: the Percent Effect in test [1] is -3.16%; in [2] it was 4.17%; in test [3], -1.11%; in [4], 4.71%; in the test with Trypanosoma cruzi, 0.291%; in test [5] it was 0%. Further, the Percent Effect in test [6] was 4.74%; in the test listed under Homo sapiens, 8.03%; in [7], -17.9%; in test [8], 5.13%; in test [9], -0.35%.
